Source: PubChem BioAssay (NCATS)
Values without a mark were called inactive. Records with an inconclusive call do not appear. Entries that show only a call come without a potency. Active and inactive are the calls of the source. Unless noted, calls come from the whole dose curve; as a rule, active = well fitted curve in the direction sought with a large enough effect; inconclusive = small, poorly fitted or top-dose-only effect, or another doubt; inactive = no such curve, though single readings can be large; an effect the other way counts as inactive or inconclusive.

What was measured:
[1] = S16 Schwann cell PMP22 intronic element beta-lactamase assay (AID 624044; calls by dose curve; note: nearly all actives have a fitted effect of over 15% in size)
Summary of the method: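 Rat S16 Schwann cells with beta-Lac driven by a PMP22 intronic element, compound-treated 24 h at 37 °C. LiveBLAzer FRET B/G read: 460 nm normalized to potassium clavulanate vs DMSO; 535 nm FRET as viability; concentration-effect curves classified.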

CP194 = experiment: qHTS profiling for inhibitors of Plasmodium falciparum proliferation (AID 504749); note: nearly all actives have a fitted effect of over 60% in size; note: potency is the fitted concentration of half-maximal effect; settings: P. falciparum in erythrocytes, SYBR Green DNA, 72 h; series mostly up to 12.8 µM
Summary of the method: (§1)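 Infected RBCs, 0.3% parasitemia/2.5% Hct final; cpd 72 h, 37 C, 5% CO2; lysis buffer with saponin/triton/SYBR Green I, o/n RT dark; FI 485/535; norm. to artemisinin (0.29 uM) and DMSO.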

CP201 = experiment: as above; settings: P. falciparum in erythrocytes, SYBR Green DNA, 72 h; series mostly up to 12.8 µM
Summary of the method: as §1

CP211 = experiment: as above; settings: P. falciparum in erythrocytes, SYBR Green DNA, 72 h; series mostly up to 12.8 µM
Summary of the method: as §1

CP215 = experiment: as above; settings: P. falciparum in erythrocytes, SYBR Green DNA, 72 h; series mostly up to 12.8 µM
Summary of the method: as §1

CP237 = experiment: as above; settings: P. falciparum in erythrocytes, SYBR Green DNA, 72 h; series mostly up to 12.8 µM
Summary of the method: as §1

CP291 = experiment: as above; settings: P. falciparum in erythrocytes, SYBR Green DNA, 72 h; series mostly up to 12.8 µM
Summary of the method: as §1

CP315 = experiment: as above; settings: P. falciparum in erythrocytes, SYBR Green DNA, 72 h; series mostly up to 12.8 µM
Summary of the method: as §1

DFO2036 = experiment: as above; settings: P. falciparum in erythrocytes, SYBR Green DNA, 72 h; series mostly up to 12.8 µM
Summary of the method: as §1

DIV17 = experiment: as above; settings: P. falciparum in erythrocytes, SYBR Green DNA, 72 h; series mostly up to 12.8 µM
Summary of the method: as §1

GB4 = experiment: as above; settings: P. falciparum in erythrocytes, SYBR Green DNA, 72 h; series mostly up to 12.8 µM
Summary of the method: as §1

P94_40 = experiment: as above; settings: P. falciparum in erythrocytes, SYBR Green DNA, 72 h; series mostly up to 12.8 µM
Summary of the method: as §1

PC26 = experiment: as above; settings: P. falciparum in erythrocytes, SYBR Green DNA, 72 h; series mostly up to 12.8 µM
Summary of the method: as §1

W2 = experiment: as above; settings: P. falciparum in erythrocytes, SYBR Green DNA, 72 h; series mostly up to 12.8 µM
Summary of the method: as §1

[2] = molecular target: Cytochrome P450 3A4 (Homo sapiens) (UniProt P08684); experiment: qHTS Assay for Activators of Cytochrome P450 3A4 (AID 885); note: nearly all actives have a fitted effect of over 65% in size; note: potency is the fitted concentration of half-maximal effect
Summary of the method: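 Quantitative HTS format: compounds preincubated with 20nM human CYP3A4 and Luciferin-PPXE substrate at KM, reaction started by NADPH regeneration, stopped after 60 min, luciferase luminescence read 20 min later.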

[3] = S16 Schwann cell viability assay (CellTiter-Glo assay) (AID 624031);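 note: cellular ATP luminescence as a viability measure; nearly all actives have a fitted effect of over 70% in size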
Summary of the method: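 Untransfected S16 rat Schwann cells; compound 24 h, 37 °C/5% CO2; CellTiter-Glo ATP luminescence. % activity vs no-cell wells and DMSO controls (0%); concentration-effect curves classed by r2, response magnitude, activity.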

[4] = molecular target: Cytochrome P450 2D6 (Homo sapiens) (UniProt P10635); experiment: qHTS Assay for Inhibitors and Substrates of Cytochrome P450 2D6 (AID 891); note: nearly all actives have a fitted effect of over 60% in size; note: potency is the fitted concentration of half-maximal effect;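 for activity change, negative = inhibition: luciferin methyl ether substrate demethylated by CYP2D6 with NADPH regeneration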
Summary of the method: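 Human CYP2D6 (5 nM) with 30 uM Luciferin-ME EGE (at Km) in 100 mM KPO4, compound preincubated 10 min, then NADPH regeneration system for 60 min at room temperature. Luciferin read by luminescence; normalized to 1.43 uM quinidine.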

[5] = molecular target: Cytochrome P450 2C9 (Homo sapiens) (UniProt P11712); experiment: qHTS Assay for Inhibitors and Substrates of Cytochrome P450 2C9 (AID 883); note: nearly all actives have a fitted effect of over 60% in size; note: potency is the fitted concentration of half-maximal effect
Summary of the method: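 Turnover of Luciferin-H (100uM, KM) by 10nM human CYP2C9 was measured over 60 min at 37C with NADPH regeneration; inhibitors and some substrates reduce luminescence. Data normalized to sulphaphenazole 57uM.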

[6] = molecular target: Cytochrome P450 2C19 (Homo sapiens) (UniProt P33261); experiment: qHTS Assay for Inhibitors and Substrates of Cytochrome P450 2C19 (AID 899); note: nearly all actives have a fitted effect of over 60% in size; note: potency is the fitted concentration of half-maximal effect
Summary of the method: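 Reactions contain 5nM enzyme, 10uM Luciferin-H EGE (KM) and 50mM KPO4; compound preincubates 10 min at 37C, NADPH regeneration starts turnover for 60 min. Luminescence after detection reagent gives activity.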

[7] = molecular target: Cytochrome P450 3A4 (Homo sapiens) (UniProt P08684); experiment: qHTS Assay for Inhibitors and Substrates of Cytochrome P450 3A4 (AID 884); note: nearly all actives have a fitted effect of over 50% in size; note: potency is the fitted concentration of half-maximal effect
Summary of the method: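 20 nM human CYP3A4 with 25 uM Luciferin-PPXE (at KM) in 200 mM KPO4, preincubated 10 min with compound; NADPH regeneration started a 60 min RT reaction. Luciferin detected by luminescence, normalized to 57 uM ketoconazole as full inhibition.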

Cytochrome P450 2D6 (Homo sapiens), sequence (P10635 whole entry, looked up): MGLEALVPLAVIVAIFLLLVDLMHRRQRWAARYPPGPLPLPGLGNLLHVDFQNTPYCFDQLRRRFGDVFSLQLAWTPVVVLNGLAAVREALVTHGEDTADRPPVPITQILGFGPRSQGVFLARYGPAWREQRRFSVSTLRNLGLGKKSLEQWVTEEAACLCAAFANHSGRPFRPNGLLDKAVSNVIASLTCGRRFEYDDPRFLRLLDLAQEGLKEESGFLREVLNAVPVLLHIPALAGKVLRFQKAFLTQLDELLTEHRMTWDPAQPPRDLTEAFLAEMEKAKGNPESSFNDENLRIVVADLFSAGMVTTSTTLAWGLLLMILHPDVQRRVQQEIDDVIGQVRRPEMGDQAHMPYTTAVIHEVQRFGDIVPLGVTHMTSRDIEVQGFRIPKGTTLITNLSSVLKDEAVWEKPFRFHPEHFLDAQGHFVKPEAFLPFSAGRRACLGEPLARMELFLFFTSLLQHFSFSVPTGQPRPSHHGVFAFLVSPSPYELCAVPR
Cytochrome P450 2C19 (Homo sapiens), sequence (P33261 whole entry, looked up): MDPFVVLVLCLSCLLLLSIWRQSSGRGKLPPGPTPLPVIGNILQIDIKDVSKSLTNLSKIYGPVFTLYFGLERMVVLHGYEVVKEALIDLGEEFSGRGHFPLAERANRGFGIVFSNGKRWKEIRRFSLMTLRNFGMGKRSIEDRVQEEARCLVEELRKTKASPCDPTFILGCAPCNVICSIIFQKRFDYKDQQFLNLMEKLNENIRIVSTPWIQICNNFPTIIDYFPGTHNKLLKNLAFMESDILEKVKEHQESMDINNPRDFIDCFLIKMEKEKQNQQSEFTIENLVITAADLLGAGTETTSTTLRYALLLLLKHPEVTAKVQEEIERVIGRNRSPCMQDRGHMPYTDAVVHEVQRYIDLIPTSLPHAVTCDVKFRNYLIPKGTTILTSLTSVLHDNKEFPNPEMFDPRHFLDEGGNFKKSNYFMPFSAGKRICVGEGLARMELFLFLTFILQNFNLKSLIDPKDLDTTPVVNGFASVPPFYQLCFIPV
Cytochrome P450 2C9 (Homo sapiens), sequence (P11712 whole entry, looked up): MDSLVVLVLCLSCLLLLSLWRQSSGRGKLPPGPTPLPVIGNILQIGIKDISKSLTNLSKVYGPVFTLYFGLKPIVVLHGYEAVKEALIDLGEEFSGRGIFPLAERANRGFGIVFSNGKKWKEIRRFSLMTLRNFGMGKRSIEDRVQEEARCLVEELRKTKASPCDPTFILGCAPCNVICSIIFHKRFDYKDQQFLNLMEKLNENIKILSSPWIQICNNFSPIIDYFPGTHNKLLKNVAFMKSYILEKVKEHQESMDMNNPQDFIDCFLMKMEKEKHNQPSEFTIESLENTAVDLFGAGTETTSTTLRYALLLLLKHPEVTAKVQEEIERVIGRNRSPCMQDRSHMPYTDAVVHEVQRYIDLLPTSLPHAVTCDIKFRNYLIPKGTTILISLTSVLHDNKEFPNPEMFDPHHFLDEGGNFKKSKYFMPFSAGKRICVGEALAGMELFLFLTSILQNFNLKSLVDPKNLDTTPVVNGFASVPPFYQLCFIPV
Cytochrome P450 3A4 (Homo sapiens), sequence (P08684 whole entry, looked up): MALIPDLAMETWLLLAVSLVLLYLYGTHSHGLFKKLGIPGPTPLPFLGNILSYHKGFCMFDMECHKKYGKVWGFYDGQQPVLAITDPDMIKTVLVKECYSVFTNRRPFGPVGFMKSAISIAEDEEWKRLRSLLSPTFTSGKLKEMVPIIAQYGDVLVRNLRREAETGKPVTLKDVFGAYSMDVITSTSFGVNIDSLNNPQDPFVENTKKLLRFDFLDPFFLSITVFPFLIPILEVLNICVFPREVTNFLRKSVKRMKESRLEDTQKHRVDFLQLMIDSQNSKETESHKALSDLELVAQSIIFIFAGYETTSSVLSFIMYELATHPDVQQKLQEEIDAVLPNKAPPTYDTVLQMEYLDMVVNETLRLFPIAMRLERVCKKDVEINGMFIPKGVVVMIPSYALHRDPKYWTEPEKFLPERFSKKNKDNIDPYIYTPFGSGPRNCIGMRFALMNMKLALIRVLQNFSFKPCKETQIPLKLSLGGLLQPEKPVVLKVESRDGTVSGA

C[C@@H]1Cc2ccccc2N1NC(=O)c1ccc(Cl)c(S(N)=O)c1 (some centres not stated)
Potency [1]: inactive | Potency (CP194): inactive | Potency (CP201): inactive | Potency (CP211): inactive | Potency (CP215): inactive | Potency (CP237): inactive | Potency (CP291): inactive | Potency (CP315): inactive | Potency (DFO2036): inactive | Potency (DIV17): inactive | Potency (GB4): inactive | Potency (P94_40): inactive | Potency (PC26): inactive | Potency (W2): inactive

NS(=O)(=O)c1cc2c(cc1C(F)(F)F)N[C@H](Cc1ccccc1)NS2(=O)=O
Potency [2]: inactive | outcome [3]: inactive | Potency (CP194): inactive | Potency (CP201): inactive | Potency (CP211): inactive | Potency (CP215): inactive | Potency (CP237): inactive | Potency (CP291): inactive | Potency (CP315): inactive | Potency (DIV17): inactive | Potency (GB4): inactive | Potency (P94_40): inactive | Potency (PC26): inactive | Potency (W2): inactive

CC(C)(N=NC(C)(C)C(=N)N)C(=N)N
Potency [2]: inactive | activity change, negative = inhibition [4]: 23.6% [at 11.4 µM]

NC(=O)c1ccc[n+]([C@@H]2O[C@H](COP(=O)([O-])OP(=O)(O)OC[C@H]3O[C@@H](n4cnc5c(N)ncnc54)[C@@H](O)[C@@H]3O)[C@@H](O)[C@@H]2O)c1
Potency [5]: inactive | Potency [4]: inactive | Potency [6]: inactive | Potency (CP194): inactive | Potency (CP201): inactive | Potency (CP211): inactive | Potency (CP215): inactive | Potency (CP237): inactive | Potency (CP291): inactive | Potency (CP315): inactive | Potency (DFO2036): inactive | Potency (DIV17): inactive | Potency (GB4): inactive | Potency (P94_40): inactive | Potency (W2): inactive

CCC[C@@H]1O[C@@H]2C[C@@H]3[C@H]4CCC5=CC(=O)C=C[C@@]5(C)[C@H]4[C@H](O)C[C@@]3(C)[C@@]2(C(=O)CO)O1
Potency [1]: inactive | Potency (CP215): 15.1 µM (active) | Potency (P94_40): 11.2 µM (active) | Potency (PC26): 7.57 µM (active) | Potency (W2): 6.01 µM (active)

C=CCSC[C@@H]1Nc2cc(Cl)c(S(N)(=O)=O)cc2S(=O)(=O)N1
Potency [5]: inactive

Cn1c(-c2ccc3c(c2)OCO3)cc(=O)c2ccccc21
Potency [2]: inactive | Potency [4]: 1.58 µM (active)

CC(=O)N[C@H](CS)C(=O)O
Potency [5]: inactive | Potency [7]: inactive | Potency [4]: inactive | Potency [6]: inactive

C[C@H](C(=O)O)c1cccc(Oc2ccccc2)c1
Potency [1]: inactive | Potency (CP194): inactive | Potency (CP201): inactive | Potency (CP211): inactive | Potency (CP215): inactive | Potency (CP237): inactive | Potency (CP291): inactive | Potency (CP315): inactive | Potency (DIV17): inactive | Potency (GB4): inactive | Potency (P94_40): inactive | Potency (PC26): inactive | Potency (W2): inactive

CC(=O)C[C@H](c1ccc([N+](=O)[O-])cc1)c1c(O)c2ccccc2oc1=O
Potency [5]: 631 nM (active) | outcome [3]: inactive | Potency [1]: inactive | Potency (CP194): inactive | Potency (CP201): inactive | Potency (CP211): inactive | Potency (CP215): inactive | Potency (CP237): inactive | Potency (CP291): inactive | Potency (CP315): inactive | Potency (DFO2036): inactive | Potency (DIV17): inactive | Potency (GB4): inactive | Potency (P94_40): inactive | Potency (PC26): inactive | Potency (W2): inactive

CCC[C@H]1C[C@H](C(=O)N[C@H]([C@@H]2O[C@H](SC)[C@@H](O)[C@H](O)[C@@H]2O)[C@H](C)O)N(C)C1
Potency [5]: inactive

CN1CCN([C@@H](c2ccccc2)c2ccc(Cl)cc2)CC1
Potency [4]: 2 µM (active) | Potency [1]: inactive | Potency (CP211): inactive | Potency (CP237): inactive | Potency (CP315): inactive | Potency (DFO2036): inactive | Potency (W2): 2.03 µM (active)

C[C@H]1CC[C@@H]2[C@@H](C)[C@H]3[C@H](C[C@H]4[C@@H]5CC=C6C[C@@H](O[C@]7(O[C@H]8O[C@@H](C)[C@@H](O)[C@@H](O)[C@@H]8O)C[C@@H](O[C@@H]8O[C@H](CO)[C@@H](O)[C@H](O)[C@@H]8O)[C@@H](O)[C@H](CO)O7)CC[C@]6(C)[C@H]5CC[C@@]34C)N2C1
Potency [5]: inactive | Potency [7]: inactive | Potency [4]: inactive | Potency [6]: inactive

C#C[C@@]1(OC(C)=O)CC[C@@H]2[C@@H]3CCC4=C[C@@H](OC(C)=O)CC[C@H]4[C@H]3CC[C@]21C
Potency [7]: inactive | Potency [2]: 5.01 µM (active)

NCc1ccccc1CC(=O)N[C@@H]1C(=O)N2C(C(=O)O)=C(CSc3nnnn3CC(=O)O)CS[C@@H]12
outcome [3]: inactive | Potency [1]: inactive | Potency (CP194): inactive | Potency (CP201): inactive | Potency (CP211): inactive | Potency (CP215): inactive | Potency (CP237): inactive | Potency (CP291): inactive | Potency (CP315): inactive | Potency (DFO2036): inactive | Potency (DIV17): inactive | Potency (GB4): inactive | Potency (P94_40): inactive | Potency (PC26): inactive | Potency (W2): inactive

COc1ccc(CNc2ncncc2-c2ccccc2CN(C)C)c(OC)c1
Potency [7]: 398 nM (active) | Potency [2]: inactive | Potency [4]: 2.51 µM (active)

C#C[C@@]1(O)CC[C@@H]2[C@@H]3CCC4=CC(=O)CC[C@@H]4[C@H]3CC[C@]21C
Potency [6]: 5.01 µM (active)

NC(=O)N[C@H]1NC(=O)NC1=O
outcome [3]: inactive | Potency [1]: inactive | Potency (CP194): inactive | Potency (CP201): inactive | Potency (CP211): inactive | Potency (CP215): inactive | Potency (CP237): inactive | Potency (CP291): inactive | Potency (CP315): inactive | Potency (DIV17): inactive | Potency (P94_40): inactive | Potency (PC26): inactive | Potency (W2): inactive
